# Assay results as given in the supplement of paper PMC10037445.
# Whole data set: some 2,900 compounds, median “NF-kB SEAP reporter activity, fold change vs agonist alone” near 0.99, cut for the highest 2% near 2.6. The sample as a whole holds a higher share of the highest values than the screen did.
# Tests used:
# RAW-Dual [1] = test: NF-kB SEAP reporter activity, fold change vs agonist alone; cytotoxicity flag (confluency mask): not cytotoxic; higher = enhanced NF-kB activity
# Summary of the method: (§1)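 RAW-Dual macrophages (50,000 cells/well in DMEM, 384-well plates) received 50 nL of library stock by pin tool, then a PRR agonist 1 h later, and were kept at 37 °C, 5% CO2. After 20 hours, supernatant was read for IRF by QuantiLuc luminescence and for NF-κB by QuantiBlue absorbance at 620 nm. Reporter activity is fold change over agonist-alone wells. Cytotoxic wells had IncuCyte confluency below 70% of agonist controls in both mask sets.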
# RAW-Dual [2] = test: NF-kB SEAP reporter activity, fold change vs agonist alone; higher = enhanced NF-kB activity; settings: cytotoxicity flag (confluency mask): not cytotoxic
# Summary of the method: as §1
# [3] = agonist: ODN 1826 (TLR9) 0.5 ug/mL
# [4] = agonist: Pam2CSK4 (TLR2/6) 0.1 ug/mL
# [5] = agonist: Pam3CSK4 (TLR2/1) 0.1 ug/mL
# [6] = library stock concentration (final ~1000-fold dilution): 10 mM, agonist: Imiquimod (TLR7) […]
# [7] = library stock concentration (final ~1000-fold dilution): 10 mM, agonist: MPLA (TLR4) […]
# [8] = library stock concentration (final ~1000-fold dilution): .1 mM, agonist: Imiquimod (TLR7) […]
# [9] = library stock concentration (final ~1000-fold dilution): .1 mM, agonist: MPLA (TLR4) […]
smiles,measurement,setting,value
O=C(NCC(O)CN1CCc2ccccc2C1)c1ccnc(NC2CCC2)c1 (stereo not drawn) (library stock concentration (final ~1000-fold dilution): 10 mM),NF-kB SEAP reporter activity,RAW-Dual [1]; agonist: LPS (TLR4) 0.1 ug/mL,0.908
same,NF-kB SEAP reporter activity,RAW-Dual [1]; [3],0.581
same,NF-kB SEAP reporter activity,RAW-Dual [1]; [4],1.03
same,NF-kB SEAP reporter activity,RAW-Dual [1]; [5],0.884
O=C(NCC(O)CN1CCc2ccccc2C1)c1ccnc(NC2CCC2)c1 (stereo not drawn),NF-kB SEAP reporter activity,RAW-Dual [2]; [6],0.885
same,NF-kB SEAP reporter activity,RAW-Dual [2]; [7],0.997
CN(c1ncccc1CNc1nc(Nc2ccc3c(c2)CC(=O)N3)ncc1C(F)(F)F)S(C)(=O)=O.O=S(=O)(O)c1ccccc1 (library stock concentration (final ~1000-fold dilution): 10 mM),NF-kB SEAP reporter activity,RAW-Dual [1]; agonist: LPS (TLR4) 0.1 ug/mL,0.207
same,NF-kB SEAP reporter activity,RAW-Dual [1]; [3],0.982
same,NF-kB SEAP reporter activity,RAW-Dual [1]; [4],0.147
same,NF-kB SEAP reporter activity,RAW-Dual [1]; [5],0.882
CN(c1ncccc1CNc1nc(Nc2ccc3c(c2)CC(=O)N3)ncc1C(F)(F)F)S(C)(=O)=O.O=S(=O)(O)c1ccccc1,NF-kB SEAP reporter activity,RAW-Dual [2]; [6],1.02
same,NF-kB SEAP reporter activity,RAW-Dual [2]; [7],0.953
CC(C)(F)CC(NC(c1ccc(-c2ccc(S(C)(=O)=O)cc2)cc1)C(F)(F)F)C(=O)NC1(C#N)CC1 (stereo not drawn) (library stock concentration (final ~1000-fold dilution): 10 mM),NF-kB SEAP reporter activity,RAW-Dual [1]; agonist: LPS (TLR4) 0.1 ug/mL,0.968
same,NF-kB SEAP reporter activity,RAW-Dual [1]; [3],1.15
same,NF-kB SEAP reporter activity,RAW-Dual [1]; [4],0.937
same,NF-kB SEAP reporter activity,RAW-Dual [1]; [5],0.97
CC(C)(F)CC(NC(c1ccc(-c2ccc(S(C)(=O)=O)cc2)cc1)C(F)(F)F)C(=O)NC1(C#N)CC1 (stereo not drawn),NF-kB SEAP reporter activity,RAW-Dual [2]; [6],0.932
same,NF-kB SEAP reporter activity,RAW-Dual [2]; [7],1.02
COc1ccc2c(-c3ccc(O)c(C)c3)ccnc2c1,NF-kB SEAP reporter activity,RAW-Dual [2]; [8],0.339
same,NF-kB SEAP reporter activity,RAW-Dual [2]; [9],1.1
Cc1cc(-c2ccnc3cc(O)ccc23)ccc1O (library stock concentration (final ~1000-fold dilution): .1 mM),NF-kB SEAP reporter activity,RAW-Dual [1]; agonist: LPS (TLR4) 0.1 ug/mL,3.3
same,NF-kB SEAP reporter activity,RAW-Dual [1]; [3],1.31
same,NF-kB SEAP reporter activity,RAW-Dual [1]; [4],1.32
same,NF-kB SEAP reporter activity,RAW-Dual [1]; [5],1.41
COc1ccc2c(-c3ccc(O)c(C)c3)ccnc2c1 (library stock concentration (final ~1000-fold dilution): .1 mM),NF-kB SEAP reporter activity,RAW-Dual [1]; agonist: LPS (TLR4) 0.1 ug/mL,1.1
same,NF-kB SEAP reporter activity,RAW-Dual [1]; [3],1.07
same,NF-kB SEAP reporter activity,RAW-Dual [1]; [4],0.664
same,NF-kB SEAP reporter activity,RAW-Dual [1]; [5],0.85
Cc1cc(-c2ccnc3cc(O)ccc23)ccc1O,NF-kB SEAP reporter activity,RAW-Dual [2]; [8],1.38
same,NF-kB SEAP reporter activity,RAW-Dual [2]; [9],2.06
CC(NCc1ccc(OCc2cccc(F)c2)cc1)C(N)=O (stereo not drawn) (library stock concentration (final ~1000-fold dilution): 10 mM),NF-kB SEAP reporter activity,RAW-Dual [1]; agonist: LPS (TLR4) 0.1 ug/mL,1.32
same,NF-kB SEAP reporter activity,RAW-Dual [1]; [3],0.933
same,NF-kB SEAP reporter activity,RAW-Dual [1]; [4],1.16
same,NF-kB SEAP reporter activity,RAW-Dual [1]; [5],0.745
CC(NCc1ccc(OCc2cccc(F)c2)cc1)C(N)=O (stereo not drawn),NF-kB SEAP reporter activity,RAW-Dual [2]; [7],1.07
FC(F)c1nc2ccccc2n1-c1nc(N2CCOCC2)nc(N2CCOCC2)n1,NF-kB SEAP reporter activity,RAW-Dual [2]; [6],1.77
same,NF-kB SEAP reporter activity,RAW-Dual [2]; [7],1.32
Nc1cc(C(F)(F)F)c(-c2nc(N3CCOCC3)nc(N3CCOCC3)n2)cn1 (library stock concentration (final ~1000-fold dilution): 10 mM),NF-kB SEAP reporter activity,RAW-Dual [1]; agonist: LPS (TLR4) 0.1 ug/mL,0.943
same,NF-kB SEAP reporter activity,RAW-Dual [1]; [3],0.711
same,NF-kB SEAP reporter activity,RAW-Dual [1]; [4],0.402
same,NF-kB SEAP reporter activity,RAW-Dual [1]; [5],0.503
Nc1cc(C(F)(F)F)c(-c2cc(N3CCOCC3)nc(N3CCOCC3)n2)cn1,NF-kB SEAP reporter activity,RAW-Dual [2]; [6],1.71
same,NF-kB SEAP reporter activity,RAW-Dual [2]; [7],1.63
FC(F)c1nc2ccccc2n1-c1nc(N2CCOCC2)nc(N2CCOCC2)n1 (library stock concentration (final ~1000-fold dilution): 10 mM),NF-kB SEAP reporter activity,RAW-Dual [1]; agonist: LPS (TLR4) 0.1 ug/mL,2.13
same,NF-kB SEAP reporter activity,RAW-Dual [1]; [3],0.832
same,NF-kB SEAP reporter activity,RAW-Dual [1]; [4],0.936
same,NF-kB SEAP reporter activity,RAW-Dual [1]; [5],0.767
Nc1cc(C(F)(F)F)c(-c2nc(N3CCOCC3)nc(N3CCOCC3)n2)cn1,NF-kB SEAP reporter activity,RAW-Dual [2]; [6],0.783
same,NF-kB SEAP reporter activity,RAW-Dual [2]; [7],1.11
Nc1cc(C(F)(F)F)c(-c2cc(N3CCOCC3)nc(N3CCOCC3)n2)cn1 (library stock concentration (final ~1000-fold dilution): 10 mM),NF-kB SEAP reporter activity,RAW-Dual [1]; agonist: LPS (TLR4) 0.1 ug/mL,2.59
same,NF-kB SEAP reporter activity,RAW-Dual [1]; [3],2.07
same,NF-kB SEAP reporter activity,RAW-Dual [1]; [4],1.49
same,NF-kB SEAP reporter activity,RAW-Dual [1]; [5],0.904
